# The list is not random: actives were taken first. Their share in the collection is about 7.6%.
# MCF10A rerep = induces DNA re-replication in MCF 10a normal breast cells; 350,000 compounds, 2.9% hits; AID 624296; MCF 10A DNA re-replication, Hoechst nuclear intensity, 48 h; Potency, µM (highest dose often 46.1 µM), without a hit: at the highest dose activity, positive = re-replication, most hits filed as activators; further: potency means the concentration at half of the fitted maximal effect; % of control where 0% means no effect; nearly all actives have a fitted effect of over 50% in size
# KCNH2 WT inh = blocks the wildtype human KCNH2 potassium channel; Q12809; U2OS, BacMam KCNH2, thallium flux FluxOr; active compounds read low; activity change, % at 1.84 µM; 340,000 compounds, 0.37% hits; AID 720551;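 active means maximum activity change below -70%; inconclusive means maximum activity change between -70% and -50%; inactive means maximum activity change above -50%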; further: on the % scale 0 is the no-effect control and ±100 the full control effect
# Target sequence (Q12809 whole entry, looked up): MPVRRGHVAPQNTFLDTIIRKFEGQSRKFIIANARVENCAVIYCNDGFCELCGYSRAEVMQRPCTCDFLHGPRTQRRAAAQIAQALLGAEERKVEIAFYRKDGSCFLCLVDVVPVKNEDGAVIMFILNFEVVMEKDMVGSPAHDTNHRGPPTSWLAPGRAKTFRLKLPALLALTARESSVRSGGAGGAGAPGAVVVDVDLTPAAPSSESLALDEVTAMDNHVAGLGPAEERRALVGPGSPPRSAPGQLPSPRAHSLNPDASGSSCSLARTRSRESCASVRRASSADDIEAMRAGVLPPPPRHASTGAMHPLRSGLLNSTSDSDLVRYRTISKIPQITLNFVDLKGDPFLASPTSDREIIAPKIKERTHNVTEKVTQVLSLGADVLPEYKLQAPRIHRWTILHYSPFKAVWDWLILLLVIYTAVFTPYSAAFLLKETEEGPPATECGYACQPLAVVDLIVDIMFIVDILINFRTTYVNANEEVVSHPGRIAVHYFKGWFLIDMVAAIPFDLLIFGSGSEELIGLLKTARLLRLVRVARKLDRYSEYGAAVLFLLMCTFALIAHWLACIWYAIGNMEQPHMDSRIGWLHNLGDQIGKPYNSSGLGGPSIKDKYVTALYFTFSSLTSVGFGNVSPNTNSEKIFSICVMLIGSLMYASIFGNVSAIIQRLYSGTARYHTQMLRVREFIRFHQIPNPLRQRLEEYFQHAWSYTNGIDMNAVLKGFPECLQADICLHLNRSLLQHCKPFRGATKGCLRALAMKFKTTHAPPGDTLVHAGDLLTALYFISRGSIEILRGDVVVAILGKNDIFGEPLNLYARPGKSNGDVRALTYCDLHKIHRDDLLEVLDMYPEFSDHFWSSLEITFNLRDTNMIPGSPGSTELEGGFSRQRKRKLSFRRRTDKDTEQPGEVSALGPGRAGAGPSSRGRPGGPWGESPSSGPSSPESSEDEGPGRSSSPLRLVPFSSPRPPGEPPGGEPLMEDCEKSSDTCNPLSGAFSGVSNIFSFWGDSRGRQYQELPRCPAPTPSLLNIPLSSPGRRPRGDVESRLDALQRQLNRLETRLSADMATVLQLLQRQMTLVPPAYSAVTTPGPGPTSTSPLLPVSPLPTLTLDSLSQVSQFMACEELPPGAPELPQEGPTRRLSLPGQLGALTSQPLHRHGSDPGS
#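 U2OS cells transduced with wild-type KCNH2 virus are loaded with FluxOr dye for 45 min, and thallium flux is measured in kinetic reads before and after stimulation buffer. Rate constants are normalized to DMSO controls.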
# KB-3-1 tox = kills parental KB-3-1 adenocarcinoma cells | KB-3-1 viability, CellTiter-Glo ATP luminescence, 72 h | Potency, µM (doses to about 46.1 µM), hits mostly cytotoxic | 400,000 compounds, 1.4% hits; further: potency means the concentration at half of the fitted maximal effect; on the % scale 0 is the no-effect control and ±100 the full control effect; nearly all actives have a fitted effect of over 60% in size
#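 Cells are dispensed, compounds pinned in, plates held at 37 °C for 72 h, then CellTiter-Glo is added and luminescence read after 10 minutes. Cell line: parental KB-3-1 in phenol-red-free DMEM, 10% FBS.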
# KCNH2 3.1 inh = KCNH2 3.1 (human) potassium channel inhibition; activity change, % (tested at about 1.8 µM); U2OS KCNH2 3.1, thallium flux FluxOr; active compounds read low; 340,000 compounds, 0.95% hits; AID 720553;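 active means maximum activity change below -70%; inconclusive means maximum activity change from -70% to -50%; inactive means maximum activity change above -50%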;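 further: thallium influx rate constant from kinetic fluorescence after stimulation buffer; on the % scale 0 is the no-effect control and ±100 the full control effect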
#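 Thallium flux via FluxOr fluorescence (Red40 quencher, 45 min loading) in U2OS cells virally expressing the KCNH2 3.1 isoform (1.77 x 10^8 /mL virus, overnight at 37 C). Rate constants from 2-min kinetic reads post-stimulation, normalised to positive and negative controls.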
# SW480 rereplic = inducers of DNA re-replication in SW480 colon cancer cells; SW480 DNA re-replication, Hoechst DNA content imaging, 48 h; Potency, µM (series often up to 46.1 µM), inactives show at the highest dose re-replication activation, most hits filed as activators; 340,000 compounds, 1.8% hits; further: potency means the concentration at half of the fitted maximal effect; % of control where 0% means no effect; nearly all actives have a fitted effect of over 55% in size
#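 Treated cells incubate 48 hr (37 C, 5% CO2), are stained 40 min with Hoechst, and nuclear fluorescence is enumerated; a rise in nuclei with high DNA signal marks re-replication.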
# KB-V1 cytotox = KB-V1 MDR subline cytotoxicity; KB-V1 MDR cells viability, CellTiter-Glo, 72 h; Potency, µM (titrated, usually from 46.1 µM), actives largely listed as cytotoxic; 400,000 compounds, 3.4% hits; further: potency means the concentration at half of the fitted maximal effect; on the % scale 0 is the no-effect control and ±100 the full control effect; nearly all actives have a fitted effect of over 60% in size
#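 Readout: CellTiter-Glo luminescence, 10 min after addition. Cells: KB-V1 MDR subline, 72 h at 37 degrees C with compound. Analysis: corrected, normalized data fitted to concentration-effect curves.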
# Starred values were filed as active, the others as inactive; i = inactive; ? = inconclusive; · = no result shown. Unless noted, the call rests on the fitted dose curve; in most records, active means well fitted curve in the direction sought with a large enough effect; inconclusive means small, poorly fitted or top-dose-only effect, or another doubt; inactive means no such curve, though single readings can be large; an effect the other way counts as inactive or inconclusive.
SMILES,MCF10A rerep,KCNH2 WT inh,KB-3-1 tox,KCNH2 3.1 inh,SW480 rereplic,KB-V1 cytotox
COc1cc(OC)c(S(=O)(=O)Nc2ccccc2N2CCCCC2)cc1NC(C)=O,-11.9%,-1.0,i,-0.8,0.1%,i
COc1ccc(-c2c(-c3ccc(OCC(=O)NN)cc3O)n[nH]c2C(F)(F)F)cc1,23.1µM*,-8.5,i,4.7,?,i
CC1=C(c2ccc(C)c(C)c2)S(=O)(=O)N=C1N1CCC(C(=O)NCc2ccc(C)o2)CC1,·,·,i,·,·,i
COc1cc2nc(SCC(=O)Nc3c(C)cc(C)cc3C)n3nc(CCn4c(C)nc5ccccc54)nc3c2cc1OC,·,·,i,·,·,i
Clc1ccccc1-c1ccc(/C=N/n2cnnc2)o1,-3.0%,3.3,5.8µM*,-1.0,2.4%,3.26µM*
Cc1ccc(NC(=O)COC(=O)c2ccccc2Nc2ccccc2)cc1,-3.6%,2.1,i,-6.3,-4.3%,i
COc1ccccc1N1CCN(c2nc3ccccn3c(=O)c2C=O)CC1,?,-9.2,i,-0.6,-0.5%,i
CC(Sc1nc2ccccc2s1)C(=O)Nc1nnc(C(C)C)s1 (stereo unspecified),0.4%,-18.9,i,13.1,-7.6%,i
Cc1ccc(N(C(=O)c2csnn2)C(C(=O)NC2CCCC2)c2cccnc2)c(C)c1 (stereo unspecified),-16.8%,-10.3,?,-14.2,?,i
CCN(CC)c1ccc(N=Cc2ccc(N(CC)CC)cc2O)cc1,-11.4%,8.4,?,8.4,?,i
CCOc1ccccc1NS(=O)(=O)c1cc(-c2cnc(C3CC3)o2)ccc1C,·,·,?,·,·,i
CCc1ccc(-c2cn(-c3nc(C)cc(C)n3)c(=N)o2)cc1,23.1µM*,·,20.6µM*,-5.0,-0.4%,?
COc1ccccc1-c1cnc(C(O)c2ccccc2)[nH]1 (stereo unspecified),·,·,i,·,·,?
COC(=O)c1ccc(NC(=O)CN2CCN(S(=O)(=O)c3ccc(Br)cc3)CC2)cc1,5.2%,-0.9,i,7.2,?,i
Cc1ccc(C)c(NC(=O)CN(C)C(=O)c2ccccc2OCc2ccccc2Cl)c1,9.8%,-1.4,i,0.3,-5.1%,?
CN(C(=O)COC(=O)c1ccc2c(=O)n3c(nc2c1)CCC3)C1CCS(=O)(=O)C1 (stereo unspecified),2.0%,0.2,i,2.0,-9.8%,i
CCOc1ccc(CN2CCN(C3CCSCC3)CC2CCO)cc1 (stereo unspecified),4.1%,-12.4,i,-84.1*,-140.3%,i
O=C(NC1CCCCC1)C1CCN(S(=O)(=O)N2CCCCCC2)CC1,0.1%,-13.2,i,-21.1,1.5%,16.4µM*
CCOC(=O)c1cnc2c(OC)cccc2c1N1CCN(c2ccccc2OC)CC1,?,24.8,?,-24.5,-2.1%,?
CCN1CCN(C(=O)/C(=C/c2cccs2)NC(=O)c2ccc(C)c(C)c2)CC1,3.9%,-100.2*,i,12.0,?,i
CN(C)/C=N/C(=S)Nc1ccc(Cl)cc1Cl,?,4.7,i,0.6,20.6µM*,i
O=c1c2cn[nH]c2nc(SCc2ccccc2F)n1-c1ccc(Br)cc1,18.4µM*,-14.8,i,-25.6,?,i
CCN1CCN(C(=O)N2CCOCC2)CC1,-4.9%,-8.8,i,10.5,-6.2%,i
COc1ccccc1N1CCN(/N=C/c2cccc(Cl)c2)CC1,?,-11.4,i,-0.8,-48.5%,i
CCc1ccc(Nc2nc(N3CCOCC3)nc(N3CCOCC3)n2)cc1,19.4%,8.3,?,-22.4,8.2µM*,i

# From PubChem
